Source: PubChem BioAssay
An excerpt weighted towards active compounds, which were near 2.1% of everything screened.
TDP-43 yeast inh: inhibitors of TDP-43 toxicity in yeast; TDP-43 expressing yeast growth rescue, BacTiter-Glo, 24 h; Potency, µM (series often up to 46.1 µM), inactives show at the highest dose growth rescue (activation), hits mostly activators; 410,000 compounds, 1.8% hits; further: % of control where 0% means no effect; nearly all actives have a fitted effect of over 50% in size
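Cell-based yeast growth screen: TDP-43 expression induced in galactose, inoculum OD600=0.02 after raffinose pregrowth to mid-log. Read-out BacTiter-Glo luminescence at 24 hr, 30 deg C; inhibition of toxicity seen as signal increase.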
aSyn rescue: inhibitors of alpha-synuclein toxicity in yeast. Yeast expressing alpha-synuclein, growth rescue, BacTiter-Glo, 24 h. Potency, µM (series often up to 46.1 µM), without a hit: at the top dose growth rescue (activation), most hits filed as activators. 370,000 compounds, 0.14% hits. AID 652106; further: % of control where 0% means no effect; nearly all actives have a fitted effect of over 65% in size
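Screening used galactose-induced yeast with toxic alpha-synuclein levels, exposed to compound for 24 hr at 30 deg C. Cell growth, read with BacTiter-Glo luminescence, gave the measured signal.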
Abeta rescue: A-beta toxicity reversal in yeast; 410,000 compounds, 0.063% hits; AID 1347071; yeast expressing A-beta42, growth rescue, OD600, 48 h; response scale: 0% DMSO, 100% iron-clioquinol control; Potency, µM (highest dose often 46.1 µM), usual class: activators; further: nearly all actives have a fitted effect of over 55% in size
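Yeast growth medium received pinned compounds, then yeast cells expressing toxic A-beta were added; plates incubated at 30 C for 48 hr. Growth read as absorbance at 600 nm, normalized to DMSO and equimolar FeCl3 plus clioquinol controls.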
FUS suppressor: suppressors of FUS proteinopathy in yeast; S. cerevisiae FUS-expressing, growth rescue, OD600, 24 h; Potency, µM (titrated, usually from 76.6 µM), usual class: activators; 390,000 compounds, 0.24% hits;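 further: plate controls were DMSO vehicle for no effect and reference control for full effect; nearly all actives have a fitted effect of over 55% in size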
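FUS-expressing yeast, raffinose-pregrown, induced in 2% galactose minimal medium at OD 0.005; compounds in a dilution series, 24hr at 30C. Growth restoration read as absorbance at 600 nm. CP55940 positive control, DMSO negative.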
Active calls of the source: *; [ ] = remark or other dose. The call rests on the fitted dose curve; in most records, active means well fitted curve in the direction sought with a large enough effect; inconclusive means small, poorly fitted or top-dose-only effect, or another doubt; inactive means no such curve, though single readings can be large; an effect the other way counts as inactive or inconclusive. Potency means the concentration at half of the fitted maximal effect.

What do the screens show for `CCCCN(CCCC)c1ccc(Cn2ccc3ccccc32)cc1`?
aSyn rescue: 27%

How did CC(=O)N1CCCc2cc(S(=O)(=O)N3CCCC(C(=O)N4CCN(c5ccccc5)CC4)C3)ccc21 (stereo unspecified) do in these assays?
TDP-43 yeast inh: 11%; aSyn rescue: 0%; Abeta rescue: inactive; FUS suppressor: inactive

How did O=C(Nc1ccc(Cl)c(Cl)c1)c1cccc2c1-c1ccccc1C2=O do in these assays?
FUS suppressor: inactive

Results for COC(=O)c1cc(-c2ccc(-c3ccccc3)c(F)c2)c(=O)n2c1CCC2 ?
FUS suppressor: inactive

How did O=c1ccc2ccccc2c2ccccc12 do in these assays?
TDP-43 yeast inh: 3.2µM*; aSyn rescue: inconclusive; Abeta rescue: inactive; FUS suppressor: inactive

Results for CC(C)NC(=O)COC(=O)c1ccccc1OCC(=O)Nc1ccc(Br)cc1 ?
aSyn rescue: 1%

What do the screens show for `O=C(CSc1ncnc2ccccc12)NCC(=O)c1ccccc1`?
TDP-43 yeast inh: 13µM*; aSyn rescue: 23%; Abeta rescue: inconclusive; FUS suppressor: inactive

How did Clc1cccc(Cc2c(-c3cccc(Br)c3)nc3c4ccccc4ccn23)c1 do in these assays?
TDP-43 yeast inh: 20%; aSyn rescue: -3%; Abeta rescue: inactive; FUS suppressor: inactive

Results for Cc1nn2c(COc3ccc(NC(=O)c4ccccc4Cl)cc3)nnc2c2ccccc12 ?
TDP-43 yeast inh: -4%; aSyn rescue: inconclusive; Abeta rescue: inactive; FUS suppressor: 22µM*

How did CCN(C(=O)COC(=O)c1ccc(O)cc1)c1cccc2ccccc12 do in these assays?
TDP-43 yeast inh: inconclusive; aSyn rescue: 29%; Abeta rescue: 7.9µM*; FUS suppressor: inactive

How did CCn1c(CCCCc2n[nH]c(=S)n2CC)n[nH]c1=S do in these assays?
TDP-43 yeast inh: 7%; aSyn rescue: -1%; Abeta rescue: inactive; FUS suppressor: inactive

What do the screens show for `COc1cc(F)ccc1-c1csc(C(O)c2ccc(F)cc2)n1` (stereo unspecified)?
TDP-43 yeast inh: inconclusive; aSyn rescue: 0%; Abeta rescue: inconclusive; FUS suppressor: inactive

Results for COCCOC(=O)N1CCN(/[N+]([O-])=N/Oc2ccc([N+](=O)[O-])cc2[N+](=O)[O-])CC1 ?
aSyn rescue: -74%

Results for Nc1cc2nsnc2cc1Br ?
TDP-43 yeast inh: 13µM*; aSyn rescue: 5%; Abeta rescue: inactive

How did C(=C\c1nc(-c2ccncc2)no1)/c1ccccc1 do in these assays?
TDP-43 yeast inh: 11µM*; aSyn rescue: 7%; Abeta rescue: inactive; FUS suppressor: inactive

Results for CCOC(=O)c1nc(Nc2ccc(Cl)cc2)c2c(C)noc2n1 ?
TDP-43 yeast inh: inconclusive; Abeta rescue: inactive; FUS suppressor: inactive

Results for CCCNC(=O)C1(C)CCCN(C(=O)C2(c3ccc(Cl)cc3)CCCC2)C1 (stereo unspecified) ?
TDP-43 yeast inh: 35µM*; aSyn rescue: 6%; Abeta rescue: inactive; FUS suppressor: inactive

What do the screens show for `O=[N+]([O-])c1cc(Cl)ccc1Nc1nc(Nc2ccc(Cl)cc2[N+](=O)[O-])nc(N2CCOCC2)n1`?
aSyn rescue: 21%

Results for CCC(C)Sc1ccc([C@@H]2[C@@H]3C(=O)N(C)C(=O)[C@@H]3[C@]3(C(=O)OC)CCCCN23)cc1OC (stereo partly specified) ?
TDP-43 yeast inh: inconclusive; aSyn rescue: 16%; Abeta rescue: inactive; FUS suppressor: inactive

Results for COc1ccc(CCNS(=O)(=O)c2ccc(Br)s2)cc1 ?
TDP-43 yeast inh: 11µM*; aSyn rescue: 1%; Abeta rescue: inactive; FUS suppressor: inactive

What do the screens show for `CN(CCc1ccccn1)C(=O)c1cc2ccccn2n1`?
FUS suppressor: inactive

Results for CCSc1nccc(-c2nn(-c3ccc(C)cc3)ccc2=O)n1 ?
TDP-43 yeast inh: 11%; aSyn rescue: 1%; Abeta rescue: inactive; FUS suppressor: inactive

Results for COc1ccc(C2(c3ccc(OC)cc3)NC(=O)N(CC(=O)NC3(C#N)CCCCC3)C2=O)cc1 ?
TDP-43 yeast inh: -5%; aSyn rescue: 1%[1.84 µM]; Abeta rescue: inactive; FUS suppressor: 14µM*

How did COc1ccc(-c2nc(-c3ccc(O)cc3O)cs2)cc1OC do in these assays?
TDP-43 yeast inh: 18µM*; aSyn rescue: 1%; Abeta rescue: inactive; FUS suppressor: inactive

What do the screens show for `O=C(CSc1nnc(-c2cccnc2)n1Cc1ccco1)Nc1cc(Cl)ccc1F`?
FUS suppressor: inactive

How did Cc1cccc2c(=O)c(-c3ccc4c(c3)OCO4)c(NC(=O)c3ccco3)oc12 do in these assays?
TDP-43 yeast inh: 16µM*; aSyn rescue: 2%; Abeta rescue: inactive; FUS suppressor: inactive

How did COc1ccc(C2=CC(=O)C[C@H](c3ccc(F)cc3)C2)cc1F do in these assays?
TDP-43 yeast inh: 22µM*; aSyn rescue: 8%; Abeta rescue: inactive; FUS suppressor: inconclusive

What do the screens show for `COC(=O)C[C@@H]1CC[C@H]2[C@@H](COc3ccc(NC(=O)c4ccc(C(F)(F)F)cc4)cc3C(=O)N2C)O1`?
FUS suppressor: inactive

Results for CC(C)CCn1c(/C=C/c2ccccc2)nc2ccccc21 ?
TDP-43 yeast inh: 14µM*; Abeta rescue: inactive; FUS suppressor: inactive

Results for CC(=O)c1cccc(NC(=O)c2nc(-c3ccccc3)n(-c3cccc(Cl)c3)n2)c1 ?
TDP-43 yeast inh: 35µM*; Abeta rescue: inactive; FUS suppressor: inconclusive

What do the screens show for `Cc1ccc(C2CCN(C(=S)Nc3cccc(C)c3)C2)cc1` (stereo unspecified)?
TDP-43 yeast inh: 22µM*; aSyn rescue: 1%; Abeta rescue: 13µM*; FUS suppressor: inconclusive

What do the screens show for `Cc1nn(-c2ccccc2)c(C)c1C(=O)Oc1ccccc1`?
TDP-43 yeast inh: inconclusive; aSyn rescue: -12%; Abeta rescue: inactive; FUS suppressor: inactive

How did COc1cc(/C=N/NC(=S)NC2CC3C=CC2C3)cc(OC)c1OC (stereo unspecified) do in these assays?
TDP-43 yeast inh: 22%; aSyn rescue: -6%; Abeta rescue: inconclusive; FUS suppressor: inactive

How did COc1cccc(CNc2nc3cc(-c4cccc(Cl)c4)sc3c(=O)n2C)c1 do in these assays?
TDP-43 yeast inh: 10%; aSyn rescue: -1%; Abeta rescue: inactive; FUS suppressor: inactive

How did Cc1ccccc1-n1c2nc(=O)[nH]c(=O)c-2cc2c(Cl)cccc21 do in these assays?
TDP-43 yeast inh: 3.5µM*; Abeta rescue: inactive; FUS suppressor: inactive

Results for CN(C)c1nc(-c2ccccc2)ncc1S(=O)(=O)c1ccccc1 ?
TDP-43 yeast inh: 16µM*; aSyn rescue: 10%; Abeta rescue: inactive; FUS suppressor: inactive

What do the screens show for `CCCC1CCC2(CC1)CCC2OC(=S)Nc1ccc(Cl)cc1` (stereo unspecified)?
FUS suppressor: inactive
